Most compounds without a hit are left out; they make up all but 1.1% or so of the library.
GC-A act: GC-A (human) enzyme activation | P16066 | HEK293 GC-A cells, cGMP TR-FRET, EC30 ANP; 0% at EC30 ANP, 100% saturating ANP | activation, % at 10 µM | hit rate 0.14% among 370,000 | AID 1671463; in the data active = activation above about 40%
NPR2 activator: GC-B (human) receptor activation | P20594 | HEK293-GC-B cells, CNP EC30, cGMP TR-FRET; 0% at EC30 CNP, 100% saturating CNP | activation, % at 10 µM | hit rate 0.11% among 370,000 | AID 1920062;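 active = activation at 10 µM reaching about 35% in either raw or pattern-adjusted values, limit read from the data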
FAS-TE inh: inhibitors of human fatty acid synthase thioesterase domain; P49327; recombinant FAS-TE, OMFH fluorogenic substrate, fluorescence endpoint; inhibition, % at 15 µM; hit rate 0.67% among 360,000; AID 602261;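 active = compounds whose normalised, plate-corrected inhibition of enzyme fluorescence in the single-dose primary screen is 50% or more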;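 also: 0% = DMSO with enzyme and 100% = substrate without enzyme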
aDG glyco act: alpha-DG glycosylation activation | Pro5-aDG cells, alpha-DG glycosylation AlphaScreen (IIH6); 0% Pro5, 100% B10-LARGE cell signal | activation, % at 10 µM | hit rate 0.22% among 360,000 | AID 624168;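 active = activation of at least 8% versus controls, or a plate z-score of at least 8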;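 also: Pro5 are CHO cells carrying HIG-tagged alpha-DG that lacks glycosylation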
FAS-TE inh conf: confirmation of human fatty acid synthase thioesterase inhibitors | hit rate 45% among 2,300 | inhibition, % at 15 µM | recombinant FAS-TE, OMFH fluorogenic substrate, fluorescence | shares compounds with FAS-TE inh | AID 624325;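 active = compounds inhibiting the enzyme by at least 50% at 15 µM in any one of the replicates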;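 also: 0% = enzyme with DMSO only and 100% = wells lacking enzyme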
Numbers without * were called inactive; . = no result shown.

SMILES	GC-A act	NPR2 activator	FAS-TE inh	aDG glyco act	FAS-TE inh conf
CCN(C[C@H]1N[C@@](Cc2ccccc2)(C(=O)OC)[C@H]2C(=O)N(Cc3ccccc3)C(=O)[C@@H]12)C(=O)Nc1ccc(Cl)cc1	-7	6	60*	0	36
Cc1ccc(SCc2cc(=O)[nH]c(/N=C(\N)Nc3cccc4ccccc34)n2)cc1	-6	4	58*	0	4
Clc1ccc(SCc2csc(N3CCOCC3)n2)cc1	0	-12	11	0	.
O=C(CCc1ccccc1)NC(NC(=S)Nc1ccc(Br)cc1)C(Cl)(Cl)Cl (stereo not drawn)	3	5	4	2	.
CCn1cnc2c1c(=O)n(Cc1nnc3n1-c1ccccc1SC3)c(=O)n2Cc1ccccc1	6	10	-4	0	.
CN(C(=O)c1ccc(NC(=O)Cc2ccc(NC(=O)C3CCCN(S(=O)(=O)c4cccc([N+](=O)[O-])c4)C3)cc2)cc1)C1CCCC1 (stereo not drawn)	0	0	66*	0	-3
Cc1cccc(C)c1NC(=S)N=Nc1c(O)n(C)c2ccc(S(=O)(=O)N3CCOCC3)cc12	-1	3	76*	2	31
Cc1ccc(-c2cccc3[nH]cc(C)c23)s1	-3	-10	.	.	.
C=CCOC(=O)N[C@H](c1ccccc1)[C@H](C)/C=C/CC(=O)OC	-5	3	.	.	.
CCc1ccc([C@H]2[C@@H]3C(=O)C[C@@H]4C(=O)N(C5CCCCC5)C(=O)[C@@H]4[C@@H]3CN2S(=O)(=O)c2ccc(C)cc2)cc1	1	-3	72*	0	19
COc1ccc([N+](=O)[O-])cc1NC(=O)c1ccc(C)o1	3	2	12	0	.
O=C(CC1C[C@H](C(=O)N2CCOCC2)[C@@]2(CCC3CCCC3)c3[nH]c4ccccc4c3CCN2C1=O)NCc1ccco1 (stereo partly drawn)	-18	-13	84*	0	92*
O=C(COc1ccc([N+](=O)[O-])cc1)Nc1ccc2c(c1)CCC2	3	-3	58*	0	63*
CC(C)(C)c1ccc(C#C[C@@H]2C=C[C@@H](O)[C@@H](COC(=O)NCc3ccccc3)O2)cc1	-2	1	.	.	.
F[B-](F)(F)COCc1ccccc1C#Cc1ccccc1	2	2	.	.	.
O=C(NCc1ccco1)C1CCCN(c2ncccn2)C1 (stereo not drawn)	2	10	.	.	.
COc1ccc(S[C@]2(C(=O)N3CCOCC3)CC(=O)N(C(=O)Nc3ccc(C)c(Cl)c3)[C@@H]2c2ccc(OC)cc2)cc1	-1	3	.	.	.
CSCC[C@H](NC(=O)c1cc([N+](=O)[O-])ccc1Cl)c1nc2ccccc2[nH]1	-9	-2	63*	0	41
CC1(c2ccccc2)CC(C)(C)N2C(=O)C3(C(C#N)=C(N)Oc4cc(O)ccc43)c3cccc1c32 (stereo not drawn)	2	-2	52*	0	.
CCOC(=O)C1CCCN(C(=O)c2cc3cc4ccc(OC)cc4nc3o2)C1 (stereo not drawn)	.	.	19	0	.
CCOC(=O)CC[C@@]1(C(=O)OCC)C[C@@H](CC(=O)N2CCSCC2)C(=O)N2CCCC=C21	2	-2	.	.	.
CCCCN1CN2Cc3ccc(C)cc3C2CS1(=O)=O (stereo not drawn)	-3	3	.	.	.
C#CCN(C[C@H]1[C@H](OC(=O)Nc2cccs2)[C@H](OC(=O)Nc2cccs2)C[C@H]2C(=O)N(c3ccccc3)C(=O)[C@@H]12)S(=O)(=O)c1ccc(C)cc1	-4	0	54*	0	16
Cc1cc(/C=C(\C#N)C(=O)Nc2ccc(F)cc2)c(C)n1-c1ccc(N2CCOCC2)c([N+](=O)[O-])c1	8	2	62*	0	-2
COc1ccc(NC(=O)Nc2cccc3c2O[C@H](CN(C)C(=O)Nc2ccc(C(F)(F)F)cc2)[C@@H](C)CN([C@H](C)CO)C3=O)cc1	.	.	52*	0	56*
COc1ccccc1/C=C(\NC(=O)c1ccc(OC)c(OC)c1)C(=O)Nc1ccc([N+](=O)[O-])cc1	-2	2	86*	0	18
CN(C)S(=O)(=O)c1cccc(COC(=O)c2cc([N+](=O)[O-])ccc2N2CCOCC2)c1	7	-4	34	2	.
